Screening data deposited in PubChem BioAssay by National Center for Advancing Translational Sciences (NCATS).
The full list was thinned out, with hits kept by preference.
CBFb-RUNX1 inh: inhibitors of human CBF-beta and RUNX1 interaction. AID 1477. Potency, µM (highest dose often 59.8 µM), for the others: at the top dose activity, negative = inhibition, actives largely listed as inhibitors. 230,000 tested, under 10 active. AlphaScreen CBFb-His/RUNX1-biotin binding, biochemical; active = well fitted curve in the direction sought with a large enough effect; inconclusive = small, poorly fitted or top-dose-only effect, or effect the other way, or another doubt; inactive = no such curve, though single readings can be large or run the other way; also: % of control where 0% means no effect
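Bead-based AlphaScreen assay; binding partners His-tagged CBF-beta and biotinylated RUNX1 at 30 nM each. Compound exposure 15 min after a 20-min protein preincubation; bead step 90 min; all steps at room temperature.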
Rango complex inh: Rango-importin beta binding inhibition | Q14974 | Rango CFP/YFP FRET sensor + importin beta, 45 min | Potency, µM (top dose mostly 92.2 µM), inactives show at the highest dose inhibition of complex formation | 340,000 compounds, 0.031% hits;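 also: potency is read from the fitted curve at half-maximal effect; 0% = DMSO wells and 100% = buffer wells lacking importin beta; nearly all actives have a fitted effect of over 15% in size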
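FRET biosensor Rango (snurportin 1 IBB between N-terminal EYFP and C-terminal Cerulean), 50 nM in PBS/1 mM DTT/0.02% Tween-20/0.1% BSA, preincubated 5 min RT with compound; 0.125 microM importin beta added, 45 min RT, CFP/YFP FRET ratio read.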
ClpP mod: qHTS Assay for Activators of ClpP; 340,000 compounds, 1.9% hits; ATP-dependent Clp protease proteolytic subunit (Bacillus subtilis (strain 168)), P80244; purified B. subtilis ClpP, FRET peptide cleavage, 20 min; Potency, µM (top dose mostly 57.5 µM), without a hit: at the highest dose activity change, negative = active; active = well fitted falling curve with a large enough effect; inconclusive = small, poorly fitted or top-dose-only effect; inactive = no such curve, though single readings can be large or run the other way; also: potency is read from the fitted curve at half-maximal effect; the source files actives as falling curves though it sought activators and does not explain the sign; nearly all actives have a fitted effect of over 65% in size
Target sequence (P80244 whole entry, looked up): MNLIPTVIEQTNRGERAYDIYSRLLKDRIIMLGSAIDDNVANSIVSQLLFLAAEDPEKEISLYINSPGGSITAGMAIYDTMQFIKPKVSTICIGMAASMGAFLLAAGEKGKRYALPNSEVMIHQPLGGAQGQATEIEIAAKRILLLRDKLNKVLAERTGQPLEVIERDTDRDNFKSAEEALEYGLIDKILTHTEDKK
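Buffer: 100 mM Tris/HCl pH8, 100 mM KCl, 0.05% low protease BSA, 2.5% glycerol, 0.01% Tween-20. ClpP 10 microg/mL final; 20 min RT; delta FRET normalized to ADEP and DMSO controls.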
MBNL1 CUG block: inhibitors of human MBNL1 binding to CUG repeat RNA; Q9NR56; TR-FRET MBNL1-His/biotin-(CUG)12 binding, 665/545 ratio; Potency, µM (doses to about 57.5 µM), inactives show at the top dose activity change, negative = inhibition, most hits filed as inhibitors; 280,000 compounds, 0.036% hits; AID 2675; active = well fitted inhibition curve with a large enough effect in the signal ratio, with a control signal flat, not every such curve was filed as active; inconclusive = small, poorly fitted or top-dose-only effect, or effect the other way, or a change in a side signal; inactive = no such curve, though single readings can be large or run the other way; the % refers to the signal ratio; also: potency is read from the fitted curve at half-maximal effect; % is scaled to controls: 0 for no effect and ±100 for the full control effect
Target sequence (Q9NR56 whole entry, looked up): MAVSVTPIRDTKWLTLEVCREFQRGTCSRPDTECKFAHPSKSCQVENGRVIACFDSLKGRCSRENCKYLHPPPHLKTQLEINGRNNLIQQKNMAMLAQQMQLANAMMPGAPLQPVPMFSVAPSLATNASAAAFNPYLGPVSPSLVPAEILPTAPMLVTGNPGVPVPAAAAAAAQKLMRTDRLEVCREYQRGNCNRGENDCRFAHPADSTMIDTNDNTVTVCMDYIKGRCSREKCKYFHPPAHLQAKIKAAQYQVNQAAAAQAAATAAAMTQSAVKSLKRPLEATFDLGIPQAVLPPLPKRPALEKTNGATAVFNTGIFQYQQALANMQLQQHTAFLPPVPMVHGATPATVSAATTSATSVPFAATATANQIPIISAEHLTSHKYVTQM
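MBNL1-His + Biotin-(CUG)12, cpd titration 92 nM–58 uM; Tb anti-His Ab 0.055 ng/ul, SA-XL665 5 nM (final); 60 min RT; ratiometric 665/545 nm, Ex 340 nm; normalized to buffer and full-complex controls.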
Rango dissoc inh: inhibitors of RanGTP-induced Rango-importin beta complex dissociation; 340,000 compounds, 0.071% hits; O95149+P62826; Potency, µM (highest dose often 46.1 µM), without a hit: at the top dose activity change, negative = inhibition; Biochemical FRET Rango-importin beta, RanGTP-induced dissociation; also: potency is read from the fitted curve at half-maximal effect; % of control where 0% means no effect; nearly all actives have a fitted effect of over 45% in size
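Quantitative HTS using a FRET biosensor: 0.1 uM Rango, 0.25 uM importin beta, 0.6 uM Ran, 2 mM GTP, 0.2 uM RCC1 final, PBS with DTT, Tween-20 and BSA. Post-read taken 45 min after Ran addition.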
Active calls of the source: *; u = inconclusive; x = no result shown. Unless noted, calls follow the shape of the full dose curve.

SMILES | CBFb-RUNX1 inh | Rango complex inh | ClpP mod | MBNL1 CUG block | Rango dissoc inh
CCOc1ccc(-c2nnn(CC(=O)Nc3cc(OC)ccc3OC)n2)cc1OCC | 0% | 0% | 0% | -4% | 1%
Cc1ccccc1Nc1nnc(SCC(=O)Nc2ccccc2[N+](=O)[O-])s1 | 2% | 1% | 32µM* | u | 11%
CCc1nc(NCCN)c(C#N)c2c1CSC(C)(C)C2 | -4% | 3% | 22µM* | 5% | 16%
COc1ccc(Cc2ccc(OC)c(N)c2)cc1N | 0% | -3% | -2% | -11% | -20%
COc1ccc2c(c1)c(=O)oc1cc(OCC(=O)N3CCc4ccccc4C3)ccc12 | u | 0% | 4.5µM* | 4% | 1%
CCOc1ccc(-c2cc(NC(=O)c3ccccc3)c(C(=O)OC)s2)cc1 | x | x | 35µM* | x | x
CC(Oc1ccccc1)C(=O)Nc1ccccc1C(=O)OCc1cc(=O)n2nc(C3CC3)sc2n1 (stereo unspecified) | x | x | 0% | x | x
CC1(C)Cc2cccc(OCC(=O)N3CCN(c4cccc(C(F)(F)F)c4)CC3)c2O1 | x | 1% | 0% | x | -4%
Cc1ccc2nc(Cl)cc(=O)n2c1 | x | 0% | 28µM* | x | 1%
Cc1cccc(-c2noc(CSc3nc(-c4ccc(F)cc4)cc(=O)[nH]3)n2)c1 | x | x | 1% | x | x
CN1C(=O)NC(c2ccccc2)C2=C1CN(c1cccc(C(F)(F)F)c1)C2=O (stereo unspecified) | 4% | -1% | 40µM* | 1% | -8%
Cn1c(CC(=O)Nc2ccc(Cl)c(Cl)c2)n[nH]c1=S | 4% | 1% | -3% | 1% | -14%
O=C(Nc1c(Cl)cc([N+](=O)[O-])cc1Cl)c1cc(Cl)ccc1O | x | x | 9% | x | x
Clc1nnc2ccc(-c3ccccc3)nn12 | 8% | 9% | 25µM* | u | 20%
O=C(Nc1ccc([N+](=O)[O-])cc1Cl)c1cc(Cl)cc(Cl)c1O | x | x | 0% | x | x
CCc1ccc(C(=O)Nc2cccc(-c3nc4cc(C(C)C)ccc4o3)c2)cc1 | x | x | 25µM* | x | x
CCc1ccccc1NC(=O)CSc1nncn2c1cc1oc(C)cc12 | x | x | -5% | x | x
CCOC(=O)c1ccc(CN(Cc2ccccc2C)S(=O)(=O)c2ccc(F)c(C(=O)Nc3cccc(OC)c3)c2)cc1 | x | x | -18% | x | x
CCc1ccc(OCC(=O)N(Cc2ccc(C(C)C)cc2)C2CCS(=O)(=O)C2)cc1 (stereo unspecified) | x | x | 0% | x | x
N#C/C(=C/c1ccncc1)c1nc2ccccc2c(=O)[nH]1 | 0% | u | x | 17% | u
C/C(CC(=O)Nc1cccc2c1CCCC2)=N\NC(=O)c1ccccc1N | -5% | 2% | 28µM* | 3% | -19%
Cc1ccc(S(=O)(=O)c2c(N)n(/N=C/c3ccco3)c3nc4ccccc4nc23)cc1C | 0% | u | 14µM* | 7% | u
CC(=O)c1cccc(NC(=S)NC2CCCCC2)c1 | 6% | 0% | 14µM* | 0% | 6%
CCS(=O)(=O)c1ncc(N(Cc2ccco2)Cc2sccc2C)c(C(=O)Nc2ccc(C)cc2C)n1 | x | x | 0% | x | x
CCC(=O)N1CCN(c2nc(-c3ccccc3)c3c(c2C#N)CCCC3)CC1 | 23% | u | 32µM* | 8% | -20%
SMILES | CBFb-RUNX1 inh | Rango complex inh | ClpP mod | MBNL1 CUG block | Rango dissoc inh
O=C(C1CCCN(S(=O)(=O)c2ccc(Br)s2)C1)N1CCN(c2ccc(F)cc2)CC1 (stereo unspecified) | x | x | -1% | x | x
CN(C)CCCNc1cc(N2CCN(C)CC2)ncn1 | x | x | -1% | x | x
Cc1nnc2c3ccccc3nc(Nc3ccccc3C(=O)O)n12 | x | x | 16µM* | x | x
C[n+]1ccc(/C=C/c2cc[n+](C)c3ccccc23)c2ccccc21 | x | x | -13% | x | x
O=C(CN1C(=O)c2cccc3cccc1c23)NCc1ccc2c(c1)OCO2 | -2% | u | -5% | u | u
CCOc1ccccc1N(CC)C(=O)Cn1ncc2c1-c1ccccc1OC2 | x | x | 0% | x | x
Cn1c2ccccc2c2cnn(CC(=O)O)c(=O)c21 | 5% | 2% | 32µM* | -17% | 3%
CSc1nc2ncc3c(n2n1)CC1c2ccccc2CCN1C3=O (stereo unspecified) | -1% | u | 28µM* | 15% | -15%
COc1ccccc1CNC(=O)c1ccccc1N | -2% | -8% | 10µM* | 1% | 20%
CCOc1ccc(CNC(=O)c2oc3c(c2C)-c2nn(Cc4cccc(Cl)c4)cc2CC3)cc1 | x | x | -27% | x | x
Fc1cccc2sc(Nc3nnc(-c4ccco4)o3)nc12 | -12% | -2% | 25µM* | 40% | 8%
O=C(Nc1ccc2oc(-c3ccccc3F)nc2c1)c1ccc2c(c1)OCCO2 | 2% | -5% | 28µM* | 0% | 3%
OC[C@@H]1O[C@H](O)[C@H](O)[C@@H](O)[C@@H]1O | -30% | x | x | x | x
CCc1ccc(C(=O)c2cn(CC(=O)NCCc3ccccc3)c3nc(C)ccc3c2=O)cc1 | x | x | 0% | x | x
O=C(CSCc1ccccc1Cl)Nc1c[nH]c(=O)[nH]c1=O | 2% | 4% | 28µM* | x | 23%
COc1ccc(CNC(=O)c2cc3cc4ccc(C)cc4nc3o2)cc1 | x | x | -14% | x | x
COc1ccc(NC(=O)C(=O)NCC(=O)Nc2cc(OC)ccc2OC)cc1 | x | -2% | 10µM* | -5% | -1%
Cc1cc(C)c(Cc2c(C)nc3c(C(=O)NCc4ccco4)cnn3c2C)c(C)c1 | -4% | u | 20µM* | -1% | -10%
CCOC(=O)CN(Cc1ccccc1)C(C(=O)NC1CCCCC1)c1ccccc1 (stereo unspecified) | x | x | 0% | x | x
CCN(CC)c1nc(N)c2c(N)nc(OC)cc2c1C#N | x | u | 4% | x | u
CN(C(=O)COc1ccc2ccc(=O)oc2c1)C1CCS(=O)(=O)C1 (stereo unspecified) | x | 0% | 4% | 12% | -14%
CCc1ccc(OCc2nc(-c3ccc(OC)c(OC)c3)no2)c(Br)c1 | x | x | -10% | x | x
CCOC(=O)Cn1c(-c2cccs2)cc2cc(Cl)ccc21 | x | x | 22µM* | x | x
COc1ccc(-c2cc(C(F)(F)F)nc(NCc3ccc(Cl)cc3)n2)cc1 | x | x | 4% | x | x
